DNMT1 block: blocks human DNA methyltransferase DNMT1; 360,000 tested, 0.83% active; inhibition (reported as % activation of signal), % at 10 µM; DNMT1 molecular beacon, Hinp1I cleavage, fluorescence; in the data active = inhibition above about 50%
Target sequence (P26358 504-1616 limits assumed): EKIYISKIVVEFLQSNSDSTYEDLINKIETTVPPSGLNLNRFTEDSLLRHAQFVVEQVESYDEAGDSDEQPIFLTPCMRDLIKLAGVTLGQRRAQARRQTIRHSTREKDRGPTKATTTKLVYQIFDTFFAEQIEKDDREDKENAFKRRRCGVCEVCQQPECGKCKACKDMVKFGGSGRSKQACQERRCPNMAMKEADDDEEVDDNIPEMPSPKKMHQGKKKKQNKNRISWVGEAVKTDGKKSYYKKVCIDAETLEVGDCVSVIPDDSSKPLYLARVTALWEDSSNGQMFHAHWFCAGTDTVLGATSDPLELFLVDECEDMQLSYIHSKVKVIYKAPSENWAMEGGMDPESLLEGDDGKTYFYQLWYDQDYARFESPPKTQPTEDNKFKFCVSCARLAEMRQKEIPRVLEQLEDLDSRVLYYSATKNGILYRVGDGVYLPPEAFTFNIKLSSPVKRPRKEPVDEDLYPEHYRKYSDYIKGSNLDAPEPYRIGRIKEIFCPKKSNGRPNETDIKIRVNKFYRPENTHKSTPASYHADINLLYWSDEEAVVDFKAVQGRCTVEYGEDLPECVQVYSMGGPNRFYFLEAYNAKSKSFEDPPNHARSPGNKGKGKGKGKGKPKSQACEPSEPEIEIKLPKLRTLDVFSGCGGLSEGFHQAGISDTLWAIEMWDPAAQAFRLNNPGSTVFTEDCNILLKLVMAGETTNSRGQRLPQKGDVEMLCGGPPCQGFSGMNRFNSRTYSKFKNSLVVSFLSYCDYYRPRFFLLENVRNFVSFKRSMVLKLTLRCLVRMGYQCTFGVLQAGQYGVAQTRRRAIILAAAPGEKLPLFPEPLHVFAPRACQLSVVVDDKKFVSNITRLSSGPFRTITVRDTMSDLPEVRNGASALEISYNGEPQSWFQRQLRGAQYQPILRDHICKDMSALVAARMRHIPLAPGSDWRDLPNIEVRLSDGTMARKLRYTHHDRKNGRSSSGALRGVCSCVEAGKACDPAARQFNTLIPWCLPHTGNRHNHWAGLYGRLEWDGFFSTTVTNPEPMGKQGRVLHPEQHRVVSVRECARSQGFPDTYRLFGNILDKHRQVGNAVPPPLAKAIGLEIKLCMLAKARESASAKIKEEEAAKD
UHRF1 binding: UHRF1 methyl-DNA binding inhibition. inhibition, % at 4.4 µM. Q96T88. UHRF1 binding to methylated oligo, TR-FRET. 370,000 tested, 0.75% active; in the data active = inhibition above about 21%;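 also: UHRF1 SRA domain binding a hemimethylated CpG hairpin DNA probe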
rCAG binder: molecules binding r(CAG) RNA repeats; r(CAG) RNA repeat, TO-PRO-1 dye displacement fluorescence; inhibition, % at 3 µM; 370,000 tested, 1.3% active; AID 651821;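 active = inhibition above the plate cutoff, the mean of all test compounds on that plate plus 3 SD, cut at about 35% in these data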;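 also: higher means more dye released from RNA so lower well fluorescence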
LEDGF integ inh: blocks HIV-1 LEDGF/p75-dependent DNA integration | AID 743269 | inhibition, % at 3.7 µM | 370,000 tested, 0.64% active | TR-FRET IN-LEDGF/p75 DNA integration, Eu/Cy5;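 active = inhibition above the screen-wide mean plus 3 SD, cut at about 13% in these data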;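 also: signal is the Cy5 over europium emission ratio at 671 and 618 nm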
MBD2 DNA inh: blocks human MBD2 binding to methylated DNA. Q9UBB5. TR-FRET, MBD2 binding to methylated oligonucleotide. inhibition, % at 4.4 µM. 370,000 tested, 0.31% active. AID 686964; in the data active = inhibition above about 13%
PG9 binder: PG9 antibody binding by small molecule | TR-FRET gp120-PG9 antibody binding | inhibition, % at 6.7 µM | 360,000 tested, 0.43% active; in the data active = inhibition above about 8.5%
rCAG bind conf: r(CAG) RNA repeat binding, confirmation | shares compounds with rCAG binder | TO-PRO-1 dye displacement fluorescence | inhibition, % at 3 µM | 4,300 tested, 70% active | AID 652065;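 active = inhibition above a per-plate cutoff, the mean inhibition of sample wells plus 3 SD, cut at about 35% in these data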;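 also: loss of TO-PRO-1 fluorescence as compound displaces dye from 1x1 AA loop RNA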
dCAG dye counter: DNA CAG dye complex inhibition counter-screen | shares compounds with rCAG binder | 4,300 tested, 94% active | d(CAG) DNA oligo TO-PRO-1 dye displacement, fluorescence | inhibition, % at 3 µM;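 active = inhibition above its plate's cutoff, the mean test-well inhibition plus 3 SD, cut at about 4.8% in these data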;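 also: hits displace the dye from DNA and so lower well fluorescence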
dCAG dye DR: disrupts DNA CAG TO-PRO-1 complex in dose response; shares compounds with rCAG binder; DNA CAG/GTC duplex TO-PRO-1 dye displacement fluorescence; IC50, µM; 250 tested, 20% active; in the data active = IC50 below about 10 µM
Large screens that a line does not name were inactive (follow-up assays come after a bar, where shown). Shown are actives, neighbours in structure and some others; about 3.5% of the full set was active somewhere.

Cc1ccc(NC(=S)NNC(=O)c2cccc([N+](=O)[O-])c2)cc1Cl	rCAG binder 73 | rCAG bind conf 70 | dCAG dye counter 24
Cc1ccc(NC(=O)C2(C)CCN2Cc2ccccc2OC(F)F)cc1 (stereo unspecified)	none
COc1ccc(/C=N/NC(=S)Nc2ccccc2[N+](=O)[O-])cc1O	rCAG binder 38 | rCAG bind conf inactive | dCAG dye counter 11
CC(C)(C)c1ccc(S(=O)(=O)N2CC(C(=O)O)Oc3ccc(Cl)cc32)cc1 (stereo unspecified)	rCAG binder 62.9 | rCAG bind conf 63.3 | dCAG dye counter 25.7
O=C(c1ccccc1)c1ccc(-n2ccnc2)c([N+](=O)[O-])c1	none
CCOc1cccc2sc(=NC(=O)c3ccco3)n(CC(=O)OC)c12	none
CCOC(=O)c1c(NC(=O)CSc2nnc(C)c(=O)[nH]2)sc(C)c1-c1ccc(C)cc1	rCAG binder 43.0 | rCAG bind conf 78.9 | dCAG dye counter 44.1
CCCC(C(=O)Nc1cccc(S(=O)(=O)N2CCCC2)c1)c1ccccc1 (stereo unspecified)	none
COc1ccc2nc(SCC(C)=O)c(C#N)cc2c1	none
COC(=O)c1ccc(CSc2ncnc3ccccc23)o1	none
O=C(NCc1ccncc1)[C@@H]1CCCN1C(=O)[C@@H]1CCCN1C(=O)c1cccs1	none (no result: DNMT1 block)
CC[C@@H](C)[C@H](NC(=O)Cc1c(C)c2cc3c(C)c(C)oc3c(C)c2oc1=O)C(=O)O	rCAG binder 37 | rCAG bind conf inactive | dCAG dye counter 7.1
N#Cc1c(-c2ccc(Cl)cc2)nc2n(c1=O)CCCS2	none
COc1ccccc1CCn1cnc(-c2ccccc2F)c1CC(C)C	none (no result: DNMT1 block)
CC(=O)NNC(=O)c1cc2c3ccccc3n(C)c2s1	none
CCn1c(C(C#N)/C(=N\S(=O)(=O)c2cccs2)c2ccccc2)nc2ccccc21 (stereo unspecified)	rCAG binder 37 | rCAG bind conf inactive | dCAG dye counter 7.8
CCOC(=O)c1c(NC(=S)Nc2ccccc2)sc2c1CCCCC2	none (no result: UHRF1 binding, rCAG binder, LEDGF integ inh, MBD2 DNA inh, PG9 binder)
Cc1ccc(-c2nnc(SCC(=O)c3ccc(O)c(O)c3)n2-c2ccc(Cl)cc2)cc1	rCAG binder 41 (no result: DNMT1 block, PG9 binder) | rCAG bind conf 43 | dCAG dye counter 17
CCn1c2ccccc2c2cc(C=Nn3c(-c4ccccc4C)n[nH]c3=S)ccc21	rCAG binder 49 (no result: DNMT1 block, PG9 binder) | rCAG bind conf 56 | dCAG dye counter 23
COc1ccc(OC)c(CN2C(=O)CN(S(C)(=O)=O)CC2(C)C(=O)Nc2c(C)cccc2C)c1 (stereo unspecified)	none (no result: DNMT1 block)
CCCCCOC(=O)c1ccc(NC(=O)c2cccc(NC(=O)c3ccccc3C(=O)O)c2)cc1	none
O=C(OCc1ccccc1)N(CCCCN(CCCNCc1ccccc1)C(=O)OCc1ccccc1)CCCNCc1ccccc1	none
CCOC(=O)c1cccc(NC(=O)CN(C)S(=O)(=O)c2cc(OC)ccc2OC)c1	none (no result: DNMT1 block, PG9 binder)
COc1ccc(/C=C2\SC(=O)N(CCC(=O)Nc3ccc(S(=O)(=O)Nc4nccs4)cc3)C2=O)cc1	rCAG binder 80.5 | rCAG bind conf 79.2 | dCAG dye counter 45.2
COc1ccc(/C=C2/SC(=O)N(CCC(=O)Nc3ccc(S(=O)(=O)Nc4nccs4)cc3)C2=O)cc1	rCAG binder 83.6 | rCAG bind conf 82.2 | dCAG dye counter 48.7
COc1ccc(N2C(=O)C3C(c4ccc(C(=O)O)cc4)NC(Cc4ccccc4)(C(=O)O)C3C2=O)c([N+](=O)[O-])c1 (stereo unspecified)	rCAG binder 37.2 | rCAG bind conf inactive | dCAG dye counter 6.6
CC1CCC(NC(=O)CSc2nnc(-c3cccnc3)o2)CC1 (stereo unspecified)	none
CC1(C(=O)NS(=O)(=O)c2ccc(F)cc2F)CCN1C(=O)c1ccccc1CCc1ccccc1 (stereo unspecified)	rCAG binder 50.8 | rCAG bind conf 42.5 | dCAG dye counter 10.2
COc1ccc(C2=CC3=C(Br)C(=O)C(C)(OC(=O)c4cccs4)C(=O)C3=CO2)cc1 (stereo unspecified)	rCAG binder 49 | rCAG bind conf 45 | dCAG dye counter 21
Cc1ccc(S(=O)(=O)N2[C@@H](c3ccc(Cl)cc3)C(C(=O)O)=CC[C@H]2c2ccc(C(C)C)cc2)cc1	rCAG binder 82.6 | rCAG bind conf 88.8 | dCAG dye counter 60.9
O=C(O)c1cccc(NC(=S)NC(NC(=O)c2cccc([N+](=O)[O-])c2)C(Cl)(Cl)Cl)c1 (stereo unspecified)	rCAG binder 53 | rCAG bind conf inactive | dCAG dye counter 8.7
Cc1ccc(-n2c(O)c(C=Nc3ccccc3-c3n[nH]c(=S)[nH]c3=O)c3ccccc3c2=O)c(C)c1	rCAG binder 72 | rCAG bind conf 88 | dCAG dye counter 57
C=C1CC(COc2ccc3c(C)c(Cl)c(=O)oc3c2)(c2ccccc2)OC1=O (stereo unspecified)	none
Cc1cc(C(=O)N/N=C/c2cc(Br)cc([N+](=O)[O-])c2O)c2ccccc2n1	rCAG binder 49 | rCAG bind conf 58 | dCAG dye counter 20
COC(=O)[C@]12C[C@H](CC(=O)NCc3ccc(OC)c(OC)c3)C(=O)N(Cc3ccccc3)C1=C[C@H](C(C)(C)C)O[C@@H]2C	none (no result: DNMT1 block)
CCCCC(=O)N(C)c1c(CC)nc2c(OCC(N)=O)cccn12	none
Cc1c(Cc2ccccc2)c(=O)oc2c(C)c(OCC(=O)N[C@@H](Cc3ccccc3)C(=O)O)ccc12	rCAG binder 47 | rCAG bind conf 70 | dCAG dye counter 29 | dCAG dye DR inactive
O=C(O)c1c(C(=O)N2N=C3/C(=C/c4ccccc4)CCCC3C2c2ccccc2)cccc1[N+](=O)[O-] (stereo unspecified)	rCAG binder 35 | rCAG bind conf 56 | dCAG dye counter 17
O=c1[nH]c(COc2ccc(Br)cc2Cl)nc2ccccc12	none
